KB-3-1 tox = qHTS assay for MDR1-selective chemotherapeutics: Primary screen using the parental adenocarcinoma cell KB-3-1. KB-3-1 viability, CellTiter-Glo ATP luminescence, 72 h. Potency, µM (doses to about 46.1 µM), hits mostly cytotoxic. actives 1.4% (n = 400,000). AID 1347075, 2019; note: nearly all actives have a fitted effect of over 60% in size
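Parental KB-3-1 adenocarcinoma cells in phenol-red-free DMEM with 10% FBS were pin-treated with compounds at several concentrations, incubated 72 h at 37 °C, and viability read by CellTiter-Glo luminescence; concentration-effect curves were fitted after normalization.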
ELG1 repair inh = qHTS screen for small molecules that inhibit ELG1-dependent DNA repair in human embryonic kidney (HEK293T) cells expressing luciferase-tagged ELG1; HEK293T ELG1-luciferase reporter, luminescence, 16 h; DNA damage induced by 5-fluorouridine; Potency, µM (highest dose often 46.1 µM), most hits filed as inhibitors; actives 2.3% (n = 330,000); note: nearly all actives have a fitted effect of over 55% in size
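HEK293T cells expressing luciferase-tagged ELG1 (2,000/well) received 5-Fluorouridine plus compound or DMSO for 16 hr at 37 °C. Luciferase was read by ONE-Glo luminescence after 30 min at room temperature.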
KB-V1 cytotox = qHTS assay for MDR1-selective chemotherapeutics: Primary screen using the drug-selected MDR subline cells KB-V1; KB-V1 MDR cells viability, CellTiter-Glo, 72 h; Potency, µM (series often up to 46.1 µM), hits mostly cytotoxic; actives 3.4% (n = 400,000); AID 1347076, 2019; note: nearly all actives have a fitted effect of over 60% in size
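Potencies derive from concentration-effect curves fitted to normalized luminescence (CellTiter-Glo) of KB-V1 cells treated for 72 h at 37 degrees C in phenol-red-free DMEM containing 10% FBS.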
SW480 rereplic = A quantitative high throughput screen for small molecules that induce DNA re-replication in SW480 colon adenocarcinoma cells; AID 624297, 2012; Potency, µM (top dose mostly 46.1 µM), actives largely listed as activators; SW480 DNA re-replication, Hoechst DNA content imaging, 48 h; actives 1.8% (n = 340,000); note: nearly all actives have a fitted effect of over 55% in size
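250 cells/well; 23 nL cpd via pin tool; 48 hr, 37 C, 5% CO2; Hoechst 40 min; imager read of total nuclear intensity, ex 405/em 500-530 nm.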
MCF10A rerep = A quantitative high throughput screen for small molecules that induce DNA re-replication in MCF 10a normal breast cells | Potency, µM (highest dose often 46.1 µM), most hits filed as activators | MCF 10A DNA re-replication, Hoechst nuclear intensity, 48 h | actives 2.9% (n = 350,000) | AID 624296, 2012; note: nearly all actives have a fitted effect of over 50% in size
Hits are given with their value; [ ] = another dose, or the depositor's remark. Only some compounds are listed: those with a hit (about 8.2% of all), similar ones and a draw of the others. Calls come from the whole dose curve; as a rule, active = well fitted curve in the direction sought with a large enough effect; inconclusive = small, poorly fitted or top-dose-only effect, or another doubt; inactive = no such curve, though single readings can be large; an effect the other way counts as inactive or inconclusive.

What do the screens show for `Cn1c(SCc2ccccc2F)nc2cccnc21`?
KB-3-1 tox: inactive; ELG1 repair inh: inconclusive; KB-V1 cytotox: 18µM; SW480 rereplic: inactive; MCF10A rerep: inactive

How did Cc1cccc(CSc2nc(-c3cccs3)ccc2C#N)c1 do in these assays?
KB-3-1 tox: inactive; KB-V1 cytotox: inactive

How did O=C1CC(N2CCN(Cc3ccc(Cl)cc3)CC2)C(=O)N1CCc1ccccc1 (centres undefined) do in these assays?
KB-3-1 tox: inactive; ELG1 repair inh: inactive; KB-V1 cytotox: inactive; SW480 rereplic: inactive; MCF10A rerep: inactive

What do the screens show for `COc1cc(NC(=O)c2ccc(Cl)cc2)c(Cl)cc1NC(=O)c1cccnc1`?
KB-3-1 tox: inactive; ELG1 repair inh: inactive; KB-V1 cytotox: inactive; SW480 rereplic: inactive; MCF10A rerep: inactive

Results for Fc1ccccc1/C=N/NC(=S)Nc1ccc(Cl)cc1Cl ?
KB-3-1 tox: 8.2µM; ELG1 repair inh: inconclusive; KB-V1 cytotox: 1.5µM; SW480 rereplic: 3.3µM; MCF10A rerep: inconclusive

What do the screens show for `Cc1ccc(C)c(N2CCN(C(=O)C3CCN(c4nc(C)cc(C)n4)CC3)CC2)c1`?
KB-3-1 tox: inconclusive; ELG1 repair inh: inconclusive; KB-V1 cytotox: 3.7µM; SW480 rereplic: inactive; MCF10A rerep: inactive

What do the screens show for `O=C/C(=C\Nc1ccccn1)c1nc2ccccc2o1`?
KB-3-1 tox: inactive; ELG1 repair inh: inactive; KB-V1 cytotox: inactive; SW480 rereplic: inconclusive; MCF10A rerep: 20.6µM

How did O=C(Nc1cc(Br)c(O)c(Br)c1)c1cccc(NC(=O)c2ccco2)c1 do in these assays?
KB-3-1 tox: inactive; ELG1 repair inh: inactive; KB-V1 cytotox: inactive; SW480 rereplic: inactive; MCF10A rerep: 0.73µM

What do the screens show for `N=c1c2c(ncn1Cc1ccco1)Oc1ccc3ccccc3c1C2c1ccccc1` (centres undefined)?
KB-3-1 tox: inconclusive; ELG1 repair inh: 15µM; KB-V1 cytotox: 7.3µM; SW480 rereplic: inconclusive; MCF10A rerep: 16µM

What do the screens show for `CCNC(=S)N1CCN(C(=O)C(Cc2ccccc2)NC(C)=O)CC1` (centres undefined)?
KB-3-1 tox: inactive; ELG1 repair inh: inconclusive; KB-V1 cytotox: inactive; SW480 rereplic: inactive; MCF10A rerep: 0.65µM

What do the screens show for `CC1=C(C(N)=O)C(c2cccc(Br)c2)n2nc(SCc3ccccc3Cl)nc2N1` (centres undefined)?
KB-3-1 tox: inactive; KB-V1 cytotox: inactive

Results for CCN(CC)S(=O)(=O)c1cccc(C(=O)NCCc2ccccc2)c1 ?
KB-3-1 tox: inactive; KB-V1 cytotox: 9.2µM; SW480 rereplic: inactive; MCF10A rerep: inactive

What do the screens show for `O=C(Nc1nnc(-c2cccnc2)o1)c1cccc(Cl)c1`?
KB-3-1 tox: inconclusive; ELG1 repair inh: 16.4µM; KB-V1 cytotox: inconclusive; SW480 rereplic: inactive; MCF10A rerep: inconclusive

How did CN(Cc1ccc(C(F)(F)F)cc1)C(=O)c1ccc(Oc2ccccc2)cc1 do in these assays?
KB-3-1 tox: inconclusive; ELG1 repair inh: inactive; KB-V1 cytotox: inactive; SW480 rereplic: inactive; MCF10A rerep: 16µM

What do the screens show for `COc1ccc(NC(=O)C2(C)CCN2CCOc2ccccc2)cc1OC` (centres undefined)?
KB-3-1 tox: inactive; KB-V1 cytotox: inconclusive

What do the screens show for `COc1ccccc1-c1cc(C(F)(F)F)nc(S(=O)(=O)CCCC(=O)NC(C)C)n1`?
KB-3-1 tox: inconclusive; ELG1 repair inh: inconclusive; KB-V1 cytotox: inconclusive; SW480 rereplic: 2.91µM; MCF10A rerep: 6.31µM

What do the screens show for `COc1ccc(CN2CCN(C(=O)c3cc(-c4cccnc4)nc4ccc(Cl)cc34)CC2)c(OC)c1OC`?
KB-3-1 tox: inactive; ELG1 repair inh: 9.2µM; KB-V1 cytotox: inconclusive; SW480 rereplic: inactive; MCF10A rerep: inactive

What do the screens show for `CC(C)N(C(=O)N1CCN(c2ccnc3cc(Cl)ccc23)CC1)C(C)C`?
KB-3-1 tox: inactive; ELG1 repair inh: inconclusive; KB-V1 cytotox: inconclusive; SW480 rereplic: inactive; MCF10A rerep: 16µM

Results for Cc1coc2c1C(=O)C(=O)c1c-2ccc2c(C)cccc12 ?
KB-3-1 tox: 9.2µM; ELG1 repair inh: inconclusive; KB-V1 cytotox: 9.2µM; SW480 rereplic: 5.2µM; MCF10A rerep: inconclusive

Results for N#Cc1ccc(CN2C=NS(=O)(=O)c3ccccc32)cc1 ?
KB-3-1 tox: inactive; ELG1 repair inh: inactive; KB-V1 cytotox: inactive; SW480 rereplic: inactive; MCF10A rerep: inactive

What do the screens show for `O=C(O)c1cccc(NC(=S)NC(NC(=O)c2ccccc2[N+](=O)[O-])C(Cl)(Cl)Cl)c1` (centres undefined)?
KB-3-1 tox: inactive; ELG1 repair inh: inactive; KB-V1 cytotox: inactive; SW480 rereplic: inactive; MCF10A rerep: inactive

What do the screens show for `COc1ccc(CCN(C)Cc2ccc(OC)c(OCc3ccccc3)c2)cc1OC`?
KB-3-1 tox: inconclusive; ELG1 repair inh: inactive; KB-V1 cytotox: inactive; SW480 rereplic: inconclusive; MCF10A rerep: inactive

How did COc1ccc(S(=O)(=O)N2CCCCC2c2cc(C(=O)NCc3cccnc3)no2)cc1 (centres undefined) do in these assays?
KB-3-1 tox: inactive; KB-V1 cytotox: inactive

How did Cc1ccc(-n2ncc3c(N4CCN(Cc5ccccc5)CC4)ncnc32)cc1C do in these assays?
KB-3-1 tox: inactive; KB-V1 cytotox: inconclusive

Results for COCCn1c(-c2ccccc2)cnc1SCC(=O)Nc1cccc2ccccc12 ?
KB-3-1 tox: inactive; ELG1 repair inh: inconclusive; KB-V1 cytotox: 5.17µM; SW480 rereplic: inactive; MCF10A rerep: inconclusive

Results for COc1ccc(CC(C)N2CCN(c3cccc(C(F)(F)F)c3)CC2)cc1OC (centres undefined) ?
KB-3-1 tox: inactive; ELG1 repair inh: inconclusive; KB-V1 cytotox: 18µM; SW480 rereplic: inactive; MCF10A rerep: inactive

How did Clc1ccc2nc(C3CCN(Cc4nnnn4C4CCCCC4)CC3)[nH]c2c1 do in these assays?
KB-3-1 tox: inactive; ELG1 repair inh: inconclusive; KB-V1 cytotox: inactive; SW480 rereplic: inactive; MCF10A rerep: inactive

Results for O=C1C=C(c2ccc3ncccc3c2)C[C@@H](c2ccc3c(c2)OCO3)C1 ?
KB-3-1 tox: inconclusive; ELG1 repair inh: inconclusive; KB-V1 cytotox: inconclusive; SW480 rereplic: 21µM; MCF10A rerep: inconclusive

How did Cc1csc(NC(=O)CSc2nc3[nH]c(=O)cc(O)c3s2)n1 do in these assays?
KB-3-1 tox: 4.1µM; KB-V1 cytotox: 21µM; SW480 rereplic: inconclusive; MCF10A rerep: 9.2µM

Results for CC(O)(c1cccnc1)c1nc(-c2ccc(F)c(Cl)c2)cs1 (centres undefined) ?
KB-3-1 tox: inactive; KB-V1 cytotox: inactive

What do the screens show for `CCN(CCn1cccn1)Cc1nc(-c2ccccc2)no1`?
KB-3-1 tox: inactive; ELG1 repair inh: inactive; KB-V1 cytotox: 23µM; SW480 rereplic: inactive; MCF10A rerep: inactive

How did Cc1ccc(-c2nc3c(c(SCC(=O)Nc4ccccc4Cl)n2)Cc2c(CO)cnc(C)c2O3)cc1 do in these assays?
KB-3-1 tox: inactive; KB-V1 cytotox: inactive

How did Cn1c(=NC(=O)CCl)sc2ccccc21 do in these assays?
KB-3-1 tox: inactive; ELG1 repair inh: inconclusive; KB-V1 cytotox: inconclusive; SW480 rereplic: inconclusive; MCF10A rerep: 15µM
